From PubChem
This is a sample that favours compounds with a hit; in the whole collection about 12% have one here.
PostGolgi ctrl: growth inhibition of yeast control strain, primary screen, counter-screen for post-Golgi transport modulator project; inhibition, % at 10 µM; actives 5% (n = 98,000); efflux-deficient yeast background strain, growth absorbance A615, 16 h
hDAT+cocaine: changed hDAT dopamine uptake under cocaine IC80, either direction, primary screen, cocaine antagonist project, cell-based, LLC-PK1 hDAT, [14C]-dopamine uptake, MLSMR. Sodium-dependent dopamine transporter (Homo sapiens), Q01959. LLC-PK1 hDAT cells, [14C]-dopamine uptake with cocaine IC80; actives deviate in either direction. B-score at 10 µM. actives 1.3% (n = 110,000). AID 449768, 2010;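 active = Z score or B-score, a plate-position-corrected score, falls beyond the plate's 99.7% confidence bounds, in either direction; inactive = both scores lie inside the 99.7% bounds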
Target sequence (Q01959 whole entry, looked up): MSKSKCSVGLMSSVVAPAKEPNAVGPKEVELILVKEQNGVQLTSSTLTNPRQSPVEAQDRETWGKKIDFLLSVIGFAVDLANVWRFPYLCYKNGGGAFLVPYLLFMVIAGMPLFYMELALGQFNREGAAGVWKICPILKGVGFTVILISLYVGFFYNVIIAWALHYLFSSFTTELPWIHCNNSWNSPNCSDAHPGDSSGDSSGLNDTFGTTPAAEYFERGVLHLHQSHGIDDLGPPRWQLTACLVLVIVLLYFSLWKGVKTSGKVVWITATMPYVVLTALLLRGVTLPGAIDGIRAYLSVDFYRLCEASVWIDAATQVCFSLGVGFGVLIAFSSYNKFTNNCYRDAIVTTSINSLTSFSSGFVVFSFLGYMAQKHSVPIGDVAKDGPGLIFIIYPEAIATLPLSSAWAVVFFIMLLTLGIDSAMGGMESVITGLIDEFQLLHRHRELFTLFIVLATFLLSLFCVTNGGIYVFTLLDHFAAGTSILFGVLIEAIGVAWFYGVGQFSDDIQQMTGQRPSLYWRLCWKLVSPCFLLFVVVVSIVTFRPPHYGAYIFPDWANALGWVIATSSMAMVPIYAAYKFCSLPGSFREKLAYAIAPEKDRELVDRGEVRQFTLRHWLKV
PLAP activator: PLAP enzyme activators, biochemical, luminescence, HTS; activation fold at 20 µM; purified PLAP enzyme, luminescent substrate read-out; active compounds read high; AID 696, 2007; Alkaline phosphatase, placental type (Homo sapiens), P05187; actives 1.2% (n = 96,000); in the data active = activation fold above about 2
Cav32 inh: Cav3.2 calcium influx blockers – cell-based, Fluo-4 calcium fluorescence, FDSS, MLSMR library, primary screen; Voltage-dependent T-type calcium channel subunit alpha-1H (Homo sapiens), O95180; actives 4% (n = 100,000); Cav3.2-expressing cells; active compounds read low; B-score at 10 µM;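 active = single-dose well whose peak fluorescence ratio is a statistical outlier from its plate by either plate-standardised score or position-corrected B-score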
PostGolgi yeast: phenotypic screen on post-Golgi transport, primary screen. post-Golgi transport phenotypic cell assay. inhibition, % at 10 µM. actives 0.9% (n = 98,000). AID 739, 2007;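 note: yeast cells grown in 1536-well plates; yeast grown about 18 h at 30C before absorbance read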
D1 allo mod: D1 CRE-luciferase signal change, two-sided – cell-based, HEK293 D1, dopamine EC30, D1 allosteric modulator project, primary screen; B-score at 10 µM; actives 5.9% (n = 58,000); D(1A) dopamine receptor (Homo sapiens), P21728; dopamine EC30 potentiation; actives deviate in either direction;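 active = luminescence count or its row- and column-corrected plate score outside the 99.7% band of the plate's sample wells, on either side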
Of the large screens only hits and unclear results are named; the others gave an inactive call. Cut-off read from the data, not from the text of the source, unless noted: active = inhibition above about 30%; inactive = the rest.

COc1ccc(Nc2nc(N)nc(CSc3nccc(C)n3)n2)cc1	none (no result: hDAT+cocaine, D1 allo mod)
Cc1ccc(-n2c(SCC(=O)OC(C)C)nnc2-c2ccccn2)cc1	none
C=CCNc1cc(C)oc(=O)c1C(=O)CCC	none (no result: D1 allo mod)
CCOC(=O)C1CCN(C(c2ccc(OC)c(OC)c2)c2sc3nc(C)nn3c2O)CC1 (stereo not drawn)	none (no result: D1 allo mod)
CC1CN=C(c2cccn2Cc2ccc(F)cc2Cl)O1 (stereo not drawn)	PostGolgi ctrl 32
O=C(Nc1ccc(O)cc1)c1cc2n(n1)C(C(F)(F)F)CC(c1ccco1)N2 (stereo not drawn)	none
CC(=O)Nc1ccc(S(=O)(=O)N2CCCCC2c2cccnc2)cc1 (stereo not drawn)	PostGolgi ctrl 34.9 (no result: D1 allo mod)
COc1cccc(N2CCN(c3ncnc4c3cnn4-c3ccc(C)cc3C)CC2)c1	PostGolgi ctrl 46, D1 allo mod -7.4
CCN(CCCNC(=O)C1CCC(=O)N1C(C)C)c1cccc(C)c1 (stereo not drawn)	none (no result: D1 allo mod)
CN(C)c1ccc(-c2noc(-c3ccccc3O)n2)cc1	none
COC(=O)c1cccc2nc3c(C(C)O)cccc3nc12 (stereo not drawn)	none (no result: PostGolgi ctrl, PLAP activator, PostGolgi yeast, D1 allo mod)
COC(=O)c1ccc(OCC(O)CN(CC(C)C)CC(C)C)cc1 (stereo not drawn)	none
COC(=O)CNC(=O)CN1C(=O)N(c2ccccc2)C(N(O)C(=O)Nc2ccccc2)C1(C)C (stereo not drawn)	none (no result: D1 allo mod)
CCOc1ccc2nc(NC(=O)CN3CCC(n4nnc5cc(F)ccc54)CC3)sc2c1	PostGolgi ctrl 33.5, hDAT+cocaine 4.3
Cc1ccc(Cn2nnc3c(=O)[nH]c(C4CCN(C(=O)Cc5cccs5)CC4)nc32)cc1	hDAT+cocaine 3.4
c1ccc(Cn2nnnc2C(c2cccnc2)N2CCN(c3ccccc3)CC2)cc1 (stereo not drawn)	PostGolgi ctrl 90, PostGolgi yeast 92
CCc1nnc(NC(=O)Cn2nc(-c3ccccc3OC)ccc2=O)s1	none
c1ccc(-c2n[nH]c(-c3ccccn3)n2)cc1	PLAP activator 2.2 (no result: D1 allo mod)
COc1ccc(-c2nnc(SCC(=O)c3cccs3)o2)cc1	Cav32 inh -5.2
CCOC(=O)C1CCCN(C(=O)c2cc3c(=O)n(C)c4ccccc4c3n2C)C1 (stereo not drawn)	Cav32 inh 3.1
O=C(NCc1nc2ccccc2[nH]1)c1cccc(S(=O)(=O)N2CCCC2)c1	none (no result: hDAT+cocaine, Cav32 inh, D1 allo mod)
Cc1ccccc1OCC(=O)NNC(=S)NC(=O)c1ccco1	PostGolgi ctrl 53, PostGolgi yeast 38 (no result: D1 allo mod)
O=C(N1CCOCC1)C(F)(F)C(F)(F)C(F)(F)C(F)(F)C(=O)N1CCOCC1	none
NNC(=O)CNC(=O)c1cccc(Br)c1	none (no result: D1 allo mod)
COc1ccc(C(=O)N2CCN(C3CCC(c4ccccc4)CC3)CC2)cc1OC (stereo not drawn)	D1 allo mod -5.1
CCOc1ccc(C(=O)Nc2ccc3c(c2)OCCO3)cc1OC	none
Cc1ccc2[nH]ccc(=O)c2c1	none (no result: PostGolgi ctrl, PLAP activator, PostGolgi yeast, D1 allo mod)
COc1cc2c(cc1OC)-c1cc(N3CCCc4ccccc43)nc(=O)n1CC2	none (no result: D1 allo mod)
O=C(CCc1nc2cccnc2n1Cc1ccccc1)NCCc1ccc(Cl)cc1	Cav32 inh -7.2 (no result: D1 allo mod)
COC(=O)C1=C(C)N(C)C(C)=C(C(=O)OC)C1c1ccc(F)c(Br)c1	PostGolgi ctrl 53, Cav32 inh -6.8
Cc1cccc(N2C(N)=C(C#N)C(C#N)(C#N)C2c2ccccc2)c1 (stereo not drawn)	none (no result: Cav32 inh)
CCn1c2ccccc2c2nnc(SCc3cc(=O)n4ccsc4n3)nc21	D1 allo mod 12 (no result: PostGolgi ctrl, hDAT+cocaine, Cav32 inh, PostGolgi yeast)
Cc1c(NS(=O)(=O)c2ccccc2)c(=O)n(-c2ccccc2)n1C	none (no result: D1 allo mod)
COCCN(Cc1cc2cccc(C)c2[nH]c1=O)C(=O)c1ccccc1	PostGolgi ctrl 35
CC1CCN(C(=S)c2cn(Cc3ccccc3F)c3ccccc23)CC1	Cav32 inh -6.55 (no result: D1 allo mod)
Cc1cc(C(=O)CSc2n[nH]c(N)n2)c(C)n1-c1cc(F)ccc1F	PLAP activator 2.4
CCCc1cc(C(=O)Cc2ccc(C(=O)OCC)o2)c(O)cc1O	PostGolgi ctrl 31, Cav32 inh -4.1
O=c1ccc(Cc2ccccn2)n[nH]1	none (no result: D1 allo mod)
N#CC1=C(N)N=C(SCc2ccccc2)C(C(N)=O)C12CCCCC2 (stereo not drawn)	none
O=C(Nc1ccccc1C(F)(F)F)C1CC(=O)N(c2ccccc2F)C1 (stereo not drawn)	none
COc1ccccc1CNC(=O)CCN1C(=O)COc2ccc(C)cc21	none
CCC1CC2CC(NC(C)=O)C1C2 (stereo not drawn)	PostGolgi ctrl 32.8 (no result: D1 allo mod)
O=C(CCCCn1c(=O)c2ccccc2n(Cc2ccc(F)cc2Cl)c1=O)NCc1ccco1	D1 allo mod 14.3 (no result: Cav32 inh)
CCOC(=O)c1oc2cc(O)ccc2c(=O)c1-c1ccc(OC)cc1	none (no result: D1 allo mod)
N#C/C(=C/c1ccc(N2CCCCC2)o1)c1cccc(F)c1	Cav32 inh -5.6 (no result: D1 allo mod)
CCCNC(=O)C(C)n1c2ccccc2c2nc(=O)cc(C)n21 (stereo not drawn)	PostGolgi ctrl 33 (no result: D1 allo mod)
CCSc1nnc([C@@H]2CCCN2C(=O)OC(C)(C)C)o1	none
Cc1ccccc1-c1nc(CS(=O)(=O)CC(=O)NCc2ccccc2)c(C)o1	Cav32 inh -4.2
CN(C)c1nc(N)nc(CSc2nnnn2-c2ccccc2)n1	none (no result: D1 allo mod)
COCCN1CCN(c2c(C)c(C)nc3cc(-c4cccc(OC)c4)nn23)CC1	none (no result: PostGolgi ctrl, hDAT+cocaine, PLAP activator, Cav32 inh, PostGolgi yeast)
COC(=O)NC(NC(=S)Nc1ccc([N+](=O)[O-])cc1)C(Cl)(Cl)Cl (stereo not drawn)	hDAT+cocaine -2.8 (no result: PostGolgi ctrl, PLAP activator, PostGolgi yeast, D1 allo mod)
OC(CN1C2=NCCN2c2ccccc21)c1ccc(Br)cc1 (stereo not drawn)	D1 allo mod -5
COc1ccc(C2C(C#N)=C(N)Oc3n[nH]c(C)c32)cc1Cn1nnc2ccccc21 (stereo not drawn)	PLAP activator 2
Clc1cccc(Cl)c1CSc1cc2c(nn1)-c1ccccc1CC2	Cav32 inh -3.95 (no result: D1 allo mod)
O=C(NCCSCc1ccccc1)c1ccc(C2SCC(=O)N2Cc2ccccc2)cc1 (stereo not drawn)	none (no result: D1 allo mod)
CNS(=O)(=O)c1cccc(C(=O)OCc2cc(Cl)cc3c2OCOC3)c1	Cav32 inh -4.2
O=C(Nc1nsc(-c2ccccc2)n1)c1cccs1	D1 allo mod -4.4
Cn1cccc1/C=C1\CCC/C(=C\c2cccn2C)C1=O	PostGolgi ctrl 41, Cav32 inh -13 (no result: D1 allo mod)
COC(=O)CCCC(=O)Nc1c(F)c(F)c(F)c(F)c1F	none
O=C(c1ccccc1)C(CCC(CN1CCOCC1)C(=O)c1ccccc1)CN1CCOCC1 (stereo not drawn)	PostGolgi ctrl 41.1 (no result: D1 allo mod)
Cc1c(C(=O)NN2CCCCC2)nn(-c2ccc(Cl)cc2Cl)c1-c1ccc(I)cc1	Cav32 inh -4.9 (no result: PostGolgi ctrl, PLAP activator, PostGolgi yeast, D1 allo mod)
O=C(OCC#CCSc1nnc(-c2ccc([N+](=O)[O-])cc2)o1)c1cccs1	none (no result: D1 allo mod)
CC(C)(C)n1nnnc1C(c1ccc(C(F)(F)F)cc1)N(Cc1ccccc1)Cc1ccco1 (stereo not drawn)	none (no result: hDAT+cocaine, Cav32 inh, D1 allo mod)
Cc1ccc(-c2csc(NC(=O)CSc3ncn(-c4ccccc4)n3)n2)cc1	none
COC(=O)C(Cc1ccccc1)NC(=O)COc1ccc(C(C)(C)C)cc1 (stereo not drawn)	Cav32 inh -6.09 (no result: D1 allo mod)
O=C(O)C1CCCCC1C(=O)Nc1ccccc1Cl (stereo not drawn)	none (no result: D1 allo mod)
Cc1ccc(C)c(S(=O)(=O)NC(C)C(=O)Nc2ccc(-c3nc4ccccc4s3)cc2)c1 (stereo not drawn)	PostGolgi ctrl 33 (no result: D1 allo mod)
